PLCg1 inh: PLC-gamma1 (human) inhibition, primary screen. purified PLC-gamma1, fluorogenic substrate, fluorescence. AID 720700. 370,000 compounds, 0.84% hits. inhibition, % at 12.2 µM; in the data active = inhibition above about 9.5%
proKLK7 act: proKLK7 (human) activation, primary screen; purified proKLK7, EDANS-DABCYL substrate fluorescence; 100% is mature enzyme control, 0% vehicle; activation, % at 7 µM; P49862; 370,000 compounds, 0.9% hits;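 active = activation above the mean of all tested compounds plus 3 SD, computed per campaign excluding outliers beyond control limits, cut at about 13% in these data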
Target sequence (P49862 whole entry, looked up): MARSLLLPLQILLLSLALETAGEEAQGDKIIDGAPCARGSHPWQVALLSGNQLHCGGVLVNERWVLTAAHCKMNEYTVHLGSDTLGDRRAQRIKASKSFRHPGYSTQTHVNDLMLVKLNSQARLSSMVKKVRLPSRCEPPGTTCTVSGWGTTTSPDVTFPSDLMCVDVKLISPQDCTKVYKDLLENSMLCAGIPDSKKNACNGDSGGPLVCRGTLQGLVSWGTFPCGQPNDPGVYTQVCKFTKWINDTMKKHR
ADAM10 inh: inhibitors of human ADAM10 | O14672 | recombinant ADAM10, EDANS/DABCYL FRET peptide cleavage, 3 h | inhibition, % at 7 µM | 370,000 compounds, 0.62% hits | AID 720582;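 active = inhibition above a per-campaign cutoff equal to the mean of compounds falling between control-based bounds plus 3 SD, cut at about 20% in these data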
PLC-beta3 inh: inhibitors of human phospholipase C beta3. Purified PLC-beta3, fluorogenic substrate, fluorescence. 370,000 compounds, 0.18% hits. inhibition, % at 12.2 µM. AID 720704. Q01970; in the data active = inhibition above about 11%
ADAM17 inh: ADAM17 inhibition, QFRET primary screen. P78536. recombinant ADAM17, EDANS/DABCYL FRET peptide cleavage. inhibition, % at 6.95 µM. 370,000 compounds, 0.83% hits. AID 720648;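 active = inhibition above the mean of compounds lying between control limits plus 3 SD, set per campaign, cut at about 8.5% in these data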
ADAM10 ctr: counter-screen for ADAM17 exosite inhibitors: inhibitors of human ADAM10; AID 743256; shares compounds with ADAM17 inh; recombinant ADAM10, EDANS/DABCYL FRET peptide cleavage, 3 h; inhibition, % at 6.95 µM; 2,900 compounds, 47% hits;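 active = mean inhibition over the triplicate runs exceeds the activity threshold set in the earlier primary screen, cut at about 20% in these data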
ADAM17 confirm: confirmation of inhibitors of human ADAM17 | shares compounds with ADAM17 inh | recombinant ADAM17, EDANS/DABCYL QFRET peptide cleavage | inhibition, % at 6.95 µM | 2,900 compounds, 65% hits;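 active = mean inhibition across replicates above the hit cutoff set in the primary screen, cut at about 8.5% in these data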
Of the large screens only hits and unclear results are named; the others gave an inactive call (follow-up assays come after a bar, where shown). Compounds with a hit are over-represented: about 2.9% of the library has one in this group of screens.

C=CC[C@@H](CC(=O)N[C@H](CO)Cc1ccccc1)C(=O)N[C@H](COC(=O)[C@@H](CC=C)CC(=O)OC(C)(C)C)Cc1ccccc1	ADAM17 inh 9.6 | ADAM10 ctr inactive | ADAM17 confirm inactive
O=C(Cc1cccc2ccccc12)Nc1ccccc1C(=O)O	none
C=CC[C@@H](CC(=O)N(CCO)Cc1ccccc1)C(=O)N[C@H](COC(=O)[C@@H](CC=C)CC(=O)OC(C)(C)C)Cc1ccccc1	ADAM10 inh 27.7, ADAM17 inh 18.3 | ADAM10 ctr 38.7 | ADAM17 confirm 17.9
N#CCC(CNc1ncc(C(F)(F)F)cc1Cl)OC(=O)c1ccc(Cl)cc1Cl (stereo not given)	ADAM17 inh 9.6 | ADAM10 ctr 40.6 | ADAM17 confirm 19.0
COc1ccc(OC)c(/C=N/NC(=O)C(=O)N/N=C/c2cc(OC)ccc2OC)c1	none
COc1ccc(S[C@]2(C(=O)N3CCOCC3)CC(=O)N(c3ccsc3)[C@@H]2c2ccc(OC)cc2)cc1	none
COC(=O)[C@H]1C[C@@]2(N3CCCCC3)c3ccccc3N[C@H]2N1S(=O)(=O)c1ccc(C)cc1	none
COC(=O)c1cccc(Cn2c(Cl)c(/C=N/Nc3ccccc3C)sc2=O)c1	ADAM17 inh 9.5 | ADAM10 ctr inactive | ADAM17 confirm 12
Oc1ccc(C[C@H]2CNC(=S)N2CC2CCCN2C[C@H](Cc2ccc(O)cc2)N2C[C@H](Cc3ccc(O)cc3)N(CC3CCCCCC3)C2=S)cc1 (stereo not given in full)	ADAM10 inh 22.6, ADAM17 inh 9.2 | ADAM10 ctr 30.6 | ADAM17 confirm 18.4
COc1ccc(OC)c2c1C(=O)c1ccccc1C2=O	none
Cc1ccccc1NS(=O)(=O)c1ccc2c3c(cccc13)C(=O)N2C	none
c1nc(NCC2CCCCO2)c2cc(-c3ccc4c(c3)OCO4)ccc2n1 (stereo not given)	none (no result: proKLK7 act)
O=c1cc(COn2nnc3ccc(C(F)(F)F)cc32)nc2sccn12	ADAM17 inh 11 | ADAM10 ctr inactive | ADAM17 confirm 8.9
Cc1cc(Cn2nnc(-c3ccc(Br)cc3)n2)cc(C)c1O	ADAM17 inh 10.7 | ADAM10 ctr inactive | ADAM17 confirm inactive
Cc1noc(C)c1S(=O)(=O)N(C)C[C@H]1Oc2c(NC(=O)C3CCCCC3)cccc2C(=O)N([C@H](C)CO)C[C@@H]1C	ADAM17 inh 10 | ADAM10 ctr inactive | ADAM17 confirm inactive
Cc1noc(C)c1NC(=O)Nc1cccc2c1O[C@H](CN(C)S(=O)(=O)c1ccc(F)cc1)[C@@H](C)CN([C@H](C)CO)C2=O	ADAM17 inh 11 | ADAM10 ctr inactive | ADAM17 confirm inactive
Cc1ccc(NC(=O)COc2ccccc2)cc1S(=O)(=O)N1CCCCC1	none
CCN1CCN(c2cc(SC(C)C)nc(-c3ccc(OC)cc3)n2)CC1	ADAM17 inh 13 | ADAM10 ctr 23 | ADAM17 confirm 15
Cc1ccc(NC(=O)CN2C(=O)NC(Cc3c[nH]c4ccccc34)C2=O)cc1S(=O)(=O)N1CCCCC1 (stereo not given)	ADAM17 inh 10.6 | ADAM10 ctr 22.4 | ADAM17 confirm 14.1
Cc1ccc(NC(=O)c2ccc(Nc3c([N+](=O)[O-])cc([N+](=O)[O-])cc3[N+](=O)[O-])cc2)cc1	ADAM17 inh 10.2 | ADAM10 ctr 23.3 | ADAM17 confirm 12.2
CN[C@H]1C[C@H]2c3[nH]c4cccc(-c5ccc6c(c5)OCO6)c4c3CCN2C[C@H]1[C@H](C)O	none
O=C(NCCSc1ccccc1)c1ccc(Br)cc1	none
COc1cccc(C(=O)COc2cccc(NC(=O)c3ccco3)c2)c1	ADAM17 inh 9.2 | ADAM10 ctr inactive | ADAM17 confirm inactive
O[C@H]1C[C@H](c2ccccc2)N(CC2CCCCC2)C[C@@H]1n1cc(C2CC2)nn1	ADAM17 inh 9.0 | ADAM10 ctr 20.9 | ADAM17 confirm 12.5
CCOCCn1c(CC)nc2ccccc21	none
c1ccc(-c2cccc(CNc3nc(-c4ccccn4)nnc3-c3ccccc3)c2)cc1	ADAM17 inh 9.0 (no result: proKLK7 act) | ADAM10 ctr inactive | ADAM17 confirm inactive
CC(=O)C[C@H](O)CC(=O)[C@@H]1OC(=O)CCCCC/C=C/Cc2ccccc21	ADAM17 inh 8.8 | ADAM10 ctr inactive | ADAM17 confirm inactive
COc1ccc(NC(=O)NC2CCN(S(=O)(=O)c3ccc(F)cc3)CC2)cc1OC	none
CS(=O)(=O)N1CCN(c2ccccc2NC(=S)NC(=O)c2cccs2)CC1	none
Cc1ccc(C2C3=C(CC(C)(C)CC3=O)N=C3c4ccccc4C(=O)C32)cc1 (stereo not given)	ADAM17 inh 8.7 | ADAM10 ctr inactive | ADAM17 confirm inactive
COc1ccc(-c2cn3cccnc3n2)cc1NC(=O)c1cc(OC)c(OC)c(OC)c1	none
COc1ccc(CCNC(=O)c2cc3c(=O)n4ccccc4nc3n(CCCN3CCOCC3)c2=N)cc1	none
O=C(O)c1cccc(-c2csc(C(O)(c3ccccc3)C(F)(F)F)n2)c1 (stereo not given)	none
CCC(c1ccc(OC)cc1)c1cn(C)c2ccccc12 (stereo not given)	none
Cc1csc(NC(=O)CSc2nnc(-c3ccncc3)n2C)n1	none
CCN(CC)C(=O)CC[C@@H]1CC[C@]2(CCCN(C(=O)c3cccnc3)C2)O1	none
Cc1ccc2nc(-c3ccc(SCC(=O)Nc4nc(C)cs4)nc3)[nH]c2c1	none
COc1cc(OC)cc(C(=O)NCC(=O)NCCN2C(=O)S/C(=C\c3ccccc3Cl)C2=O)c1	none
N=C1/C(=C/c2cccn2CCOc2ccccc2)C(=O)N=C2SC=C(c3ccccc3)N12	ADAM17 inh 9.7 | ADAM10 ctr inactive | ADAM17 confirm 13.8
Cc1ccc(S(=O)(=O)NCCC(=O)Nc2ccc(Cl)c(Cl)c2)cc1	ADAM17 inh 9.2 | ADAM10 ctr 25 | ADAM17 confirm 15
Cc1ccc(C(=O)NCC(=O)OCc2c(F)cccc2Cl)s1	none
CCOc1ccc(NS(=O)(=O)c2cc(OC)ccc2OC)cc1	none
O=C(c1ccncc1)N(c1ccc2oc3c(c2c1)CCCC3)S(=O)(=O)c1ccc(F)cc1	ADAM17 inh 8.8 | ADAM10 ctr inactive | ADAM17 confirm inactive
COc1ccc2c(c1)CO[C@H]([C@H](O)CO)[C@H]2/C=C/c1ccccc1	none
CCNC(=O)N(C)[C@H]1C[C@H]2c3[nH]c4cccc(-c5ccc6c(c5)OCO6)c4c3CCN2C[C@H]1[C@H](C)O	none
O=C(CSc1nnc(-c2ccccc2)n1-c1ccccc1)NN=C/C=C\c1ccccc1[N+](=O)[O-]	ADAM17 inh 8.8 | ADAM10 ctr 30 | ADAM17 confirm 16

From PubChem BioAssay
